Experimental data as given in paper PMC5540273 (PLoS ONE, 2017).
Where two headings read alike, the source gives them in different places.

Columns and labels:
[1] = system: GRK1; conditions: concentration: 1 μM, replicates: in singlicate; n = 1
[2] = system: T1, GRK2; conditions: concentration: 1 μM, replicates: in singlicate; n = 1
T1 construct: gene ADRBK1

[3] = system: T2, GRK3; conditions: concentration: 1 μM, replicates: in singlicate; n = 1
T2 construct: gene ADRBK2

[4] = system: GRK4; conditions: concentration: 1 μM, replicates: in singlicate; n = 1
[5] = system: GRK7; conditions: concentration: 1 μM, replicates: in singlicate; n = 1
[6] = system: GSK3A; conditions: concentration: 1 μM, replicates: in singlicate; n = 1
[7] = system: GSK3B; conditions: n = 1
[8] = system: T3, HASPIN; conditions: concentration: 1 μM, replicates: in singlicate; n = 1
T3 construct: gene GSG2

[9] = system: HCK; conditions: concentration: 1 μM, replicates: in singlicate; n = 1
[10] = system: HIPK1; conditions: concentration: 1 μM, replicates: in singlicate; n = 1
[11] = concentration: 1 μM, replicates: in singlicate
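Further: KINOMEscan kinase panel screen.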

Structure (SMILES)	%Inh [1]	%Inh [2]	%Inh [3]	%Inh [4]	%Inh [5]	%Inh [6]	%Inh [7, 11]	%Inh [8]	%Inh [9]	%Inh [10]	%Inh ([7]; 1 µM)
OCCOCCn1ccc2ncnc(Nc3ccc(Oc4cccc(Cl)c4)c(Cl)c3)c21	9%	0%	0%	0%	0%	9%	0%	0%	9%	16%	–
Cl.Fc1ccccc1COc1ccc(Nc2ncnc3ccc(-c4nnc(C(F)(F)F)o4)cc23)cc1Cl [GW424170]	0%	0%	0%	0%	0%	17%	0%	0%	0%	1%	–
Fc1cccc(COc2ccc(Nc3ncnc4cc[nH]c34)cc2Cl)c1	22%	20%	3%	35%	23%	12%	8%	0%	24%	27%	–
CS(=O)(=O)CCNCc1ccc(-c2ccc3ncnc(Nc4ccc(OCc5ccccc5)c(Cl)c4)c3c2)o1.Cl [GW574783]	2%	1%	20%	0%	0%	8%	1%	30%	18%	0%	–
COC(=O)c1cccc(NC(=O)NCCNc2ccnc(Nc3ccc(F)cc3)n2)c1 [GSK1379883]	0%	0%	17%	2%	0%	19%	0%	37%	0%	0%	–
O=C(Nc1n[nH]c2nc(-c3ccco3)c(Br)cc12)c1ccc(CN2CCCC2)cc1.O=C(O)[C@H](O)[C@@H](O)C(=O)O [SB-742352]	6%	0%	0%	20%	0%	76%	15%	15%	26%	0%	–
O=C(Nc1ccccc1)Nc1ccc(Oc2ccc3nccn3n2)cc1	11%	0%	0%	17%	0%	14%	0%	0%	7%	26%	–
Nc1nc(-c2cccnc2)c(-c2ccnc3ccccc23)s1 [GW684083]	0%	1%	39%	8%	0%	11%	7%	83%	0%	11%	–
CN1c2ccc(-c3ccc(C(=O)NCCO)cc3)cc2-c2[nH]ncc2S1(=O)=O	4%	0%	0%	1%	22%	8%	32%	21%	16%	67%	–
Clc1ccc(-c2cc(-c3c[nH]nc3-c3ccccn3)ccn2)cc1 [GW681251]	43%	0%	11%	0%	0%	7%	32%	0%	0%	7%	–
Cc1cccc(-c2nc(Nc3ccc4[nH]nnc4c3)c3ccccc3n2)n1 [GW867587]	3%	0%	24%	0%	0%	0%	0%	0%	10%	0%	–
Clc1cc(Nc2ncnc3cc[nH]c23)ccc1OCc1ccccn1	15%	0%	9%	25%	14%	6%	7%	0%	41%	28%	–
CC(C)N1CCC(n2cnc(-c3ccc(F)cc3)c2-c2ccnc(N)n2)CC1 [SB-223132]	0%	0%	0%	4%	0%	17%	0%	12%	0%	30%	–
O=C(Nc1ccccc1F)NC1CCN(c2ccnc(Nc3ccc(F)cc3)n2)C1 (stereo not shown) [GSK1379722]	0%	0%	57%	0%	0%	0%	8%	0%	0%	0%	–
c1ccc(-c2ccc3c(-c4ccnc(Nc5ccc6c(c5)OCCO6)n4)cnn3n2)cc1 [GW818941]	0%	7%	0%	11%	0%	12%	0%	0%	16%	0%	–
COC(=O)c1c(-c2ccccc2)c2cc(Cl)ccc2c(=O)n1Cc1ccc(S(C)(=O)=O)cc1	0%	0%	15%	12%	15%	0%	0%	27%	14%	14%	–
CC(C)(C)c1ccc(-n2cnc3c(N)ncnc32)cc1 [SKF-97263]	3%	0%	0%	24%	0%	31%	4%	64%	13%	19%	–

Structure (SMILES)	%Inh [1]	%Inh [2]	%Inh [3]	%Inh [4]	%Inh [5]	%Inh [6]	%Inh [7, 11]	%Inh [8]	%Inh [9]	%Inh [10]	%Inh ([7]; 1 µM)
FC(F)(F)c1cc(Nc2nccc(-c3c(-c4ccc(Cl)cc4)nn4ncccc34)n2)ccc1Cl [GW829351]	0%	0%	0%	10%	0%	26%	0%	0%	0%	3%	–
N#Cc1ccc(Oc2ccc(Nc3ncnc4cc[nH]c34)cc2Cl)cc1	27%	0%	7%	12%	14%	19%	0%	0%	21%	32%	–
Cl.c1ccc(Cn2ccc3cc(Nc4ncnc5ccccc45)ccc32)cc1 [GW275568]	9%	0%	0%	0%	0%	11%	7%	1%	0%	3%	–
Fc1cccc(COc2ccc(Nc3ncnc4nn5ccccc5c34)cc2Cl)c1 [GW689066]	0%	0%	30%	0%	0%	0%	0%	63%	0%	0%	–
Nc1nc(-c2ccc3c(N)n[nH]c3c2)cc(N2CCC[C@@H](C(=O)Nc3ccccc3)C2)n1.O=C(O)C(F)(F)F.O=C(O)C(F)(F)F [GSK2288359]	0%	0%	0%	27%	0%	20%	14%	0%	0%	0%	–
CC(C)(C)OC(=O)NC1CCCN(c2cc(-c3ccc4c(N)n[nH]c4c3)nc(N)n2)C1 (stereo not shown) [GSK2286096]	0%	0%	0%	0%	0%	0%	11%	1%	0%	0%	–
O=c1cc(N2CCOCC2)nc2n(Cc3cccc(Cl)c3)ccn12 [GSK2296823]	15%	0%	12%	47%	0%	28%	7%	0%	0%	12%	–
Cc1ccc(NC(=O)c2cccc(C#N)c2)cc1-c1ccc(C(=O)Nc2ccncc2)cc1 [GSK1398463]	0%	0%	20%	11%	0%	20%	9%	0%	37%	0%	–
CSc1nn2c(=O)cc(N3CCOCC3)nc2n1Cc1cccc(Cl)c1Cl [GSK2347225]	20%	0%	0%	17%	0%	16%	8%	0%	0%	11%	–
Nc1nc(-c2ccccn2)c(-c2ccnc3ccccc23)s1 [GW548057]	1%	0%	58%	0%	0%	8%	5%	26%	4%	17%	–
CNc1nccc(-c2c(-c3ccc(F)cc3)ncn2CCCN2CCOCC2)n1 [SB-222516]	22%	0%	23%	0%	0%	0%	14%	8%	0%	0%	–
FC(F)(F)c1ccc(-c2cc(-c3c[nH]nc3-c3ccccn3)ccn2)cc1 [GW599550]	0%	0%	33%	14%	4%	19%	0%	14%	0%	0%	–
COc1ccc(Nc2nccc(N3CCC(NC(=O)c4cccc(NC(C)=O)c4)C3)n2)cc1 (stereo not shown) [GSK1379732]	0%	2%	49%	0%	0%	4%	0%	46%	0%	0%	–
CC(=O)Nc1n[nH]c2ncc(-c3ccccc3)cc12 [SB-548492]	26%	0%	0%	18%	31%	78%	–	42%	9%	45%	50%
Fc1ccc(-c2ncn(CCCNCc3ccccc3)c2-c2ccncc2)cc1	12%	0%	0%	12%	5%	8%	28%	12%	7%	25%	–
Fc1cccc(COc2ccc(Nc3ncnc4sc(-c5ccc[nH]5)cc34)cc2Cl)c1 [GW707818]	0%	0%	0%	0%	0%	22%	3%	0%	0%	0%	–
Cl.O=S(=O)(c1cccc(F)c1)c1ccc(Nc2ncnc3cc(Br)sc23)cc1Cl [GSK306886]	4%	0%	0%	0%	0%	21%	31%	0%	0%	0%	–
